Source: PubChem BioAssay (National Center for Advancing Translational Sciences (NCATS))
Hits are enriched below; roughly 2.4% of the tested compounds scored in any of these assays.
POLH inh: qHTS for Inhibitors of Polymerase Eta | DNA polymerase eta (Homo sapiens), Q9Y253 | recombinant Pol eta, fluorescent DNA replication assay | Potency, µM (series often up to 114 µM), inactives show top-dose activity change, negative = inhibition, hits mostly inhibitors | 390,000 compounds, 1.2% hits; also: % is scaled to controls: 0 for no effect and ±100 for the full control effect
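Fluorescent replication assay: 50 nM final substrate added after a 15 min room-temperature compound preincubation with 10 nM enzyme. Signal taken at 0 min and again at 10 min.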
POLK inh: qHTS for Inhibitors of Polymerase Kappa; DNA polymerase kappa (Homo sapiens), Q9UBT6; purified Pol kappa, fluorescent DNA synthesis assay, 10 min; Potency, µM (titrated, usually from 107 µM), for inactives: at the top dose activity, negative = inhibition, actives largely listed as inhibitors; 400,000 compounds, 0.53% hits; also: % is scaled to controls: 0 for no effect and ±100 for the full control effect
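50 nM final substrate added after 15 min RT preincubation of 10 nM Pol kappa with compound; fluorescence read at 0 and 10 min.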
TDP1 block: qHTS Assay for Inhibitors of Tyrosyl-DNA Phosphodiesterase (TDP1); recombinant TDP1, AlphaScreen DNA substrate cleavage; Potency, µM (titrated, usually from 130 µM), for the others: at the highest dose activity change, negative = inhibition, most hits filed as inhibitors; 350,000 compounds, 0.28% hits; also: % is scaled to controls: 0 for no effect and ±100 for the full control effect; nearly all actives have a fitted effect of over 40% in size
Target sequence (Q9NUW8 whole entry, looked up): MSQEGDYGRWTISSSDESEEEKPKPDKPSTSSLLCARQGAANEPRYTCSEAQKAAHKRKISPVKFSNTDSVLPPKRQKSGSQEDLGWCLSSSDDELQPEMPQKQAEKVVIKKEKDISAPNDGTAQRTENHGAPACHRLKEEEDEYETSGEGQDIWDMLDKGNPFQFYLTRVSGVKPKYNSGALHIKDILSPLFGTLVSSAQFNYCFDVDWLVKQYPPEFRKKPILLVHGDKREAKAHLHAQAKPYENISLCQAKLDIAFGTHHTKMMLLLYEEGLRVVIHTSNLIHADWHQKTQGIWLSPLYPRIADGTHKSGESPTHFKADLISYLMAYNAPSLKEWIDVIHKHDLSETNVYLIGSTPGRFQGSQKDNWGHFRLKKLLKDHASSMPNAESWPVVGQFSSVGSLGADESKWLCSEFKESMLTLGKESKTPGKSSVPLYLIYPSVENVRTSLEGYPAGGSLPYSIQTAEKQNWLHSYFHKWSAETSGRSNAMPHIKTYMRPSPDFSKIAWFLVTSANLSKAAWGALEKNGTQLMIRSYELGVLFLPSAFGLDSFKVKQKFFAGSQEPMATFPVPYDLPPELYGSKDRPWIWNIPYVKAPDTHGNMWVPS
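Compounds were preincubated with Tdp1 (1 nM final) for 15 min at room temperature before substrate (15 nM final) started a 5 min reaction; beads (10 ug/ml final) were then added for 10 min before AlphaScreen detection.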
POLI inh: qHTS for Inhibitors of Polymerase Iota | DNA polymerase iota (Homo sapiens), Q9UNA4 | Pol iota fluorescent replication assay, 10 min | Potency, µM (titrated, usually from 115 µM), for inactives: at the top dose activity, negative = inhibition, actives largely listed as inhibitors | 390,000 compounds, 1% hits | AID 588590, 2011
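Fluorescent replication assay read twice, at 0 min and 10 min after adding 50 nM (final) substrate. Enzyme (10 nM) and compounds were first incubated 15 min at room temperature; enzyme-free buffer wells were negative controls.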
POLB inh: qHTS Assay for Inhibitors of DNA Polymerase Beta | P06746 | 340,000 compounds, 1.3% hits | AID 485314, 2010 | Pol beta primer extension/strand displacement, fluorescence kinetic | Potency, µM (titrated, usually from 114 µM), without a hit: at the top dose activity change, negative = inhibition, most hits filed as inhibitors; also: % is scaled to controls: 0 for no effect and ±100 for the full control effect
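Human Pol beta at 10 nM; strand-displacement substrate 50 nM final. Compound exposure 15 min at room temperature before start, reaction 10 min at room temperature.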
Starred values were filed as active, the others as inactive; ? = inconclusive; · = no result shown; [ ] = another dose, or the depositor's remark. Calls follow the shape of the dose curve; as a rule, active = well fitted curve in the direction sought with a large enough effect; inconclusive = small, poorly fitted or top-dose-only effect, or another doubt; inactive = no such curve, though single readings can be large; an effect the other way counts as inactive or inconclusive. Potency is read from the fitted curve at half-maximal effect.

SMILES	POLH inh	POLK inh	TDP1 block	POLI inh	POLB inh
COc1cc(/C=C2/C(=N)N3N=C(C(C)C)SC3=NC2=O)ccc1OS(=O)(=O)c1ccccc1	?	-13%	12%	?	0%
COc1ccc2nc(C)cc(SCC(=O)NNC(=O)COc3ccc(C)cc3)c2c1	-5%	-5%	-1%	19%	?
O=C(COc1ncnc2scc(-c3ccc(F)cc3)c12)NCc1ccco1	?	-5%	-9%	2%	-1%
O=c1oc2c(-c3ccc([N+](=O)[O-])cc3)cc(O)cc2s1	?	?	0%	50µM*	?
CC(=O)Nc1ccc(NC2=CC(=O)c3ccccc3C2=O)cc1	?	-10%	·	58%	-15%
COc1cc(OC)cc(C(=O)N/N=C\c2ccoc2)c1	?	-29%	-16%	?	28µM*
Cc1cc(N2C(=O)C3C4C=CC(C4)C3C2=O)ccc1NC(=O)c1cccs1 (centres undefined)	?	-30%	13µM*	?	32µM*
COc1ccc(CNC(=O)C[C@H]2C[C@H](C(=O)N3CCCCC3)[C@@]3(C)c4[nH]c5cc(-c6ccco6)ccc5c4CCN3C2=O)cc1OC	-16%	?	4%[56.1 µM]	40µM*	·
Cc1cc(C)c(NC(=O)Cn2cc(S(=O)(=O)Cc3ccccc3F)c3ccccc32)c(C)c1	-9%	-20%	-7%	-2%	5%
Cc1cccc(NC(=O)CN2C(=O)N/C(=C/c3ccc(C)s3)C2=O)c1	-7%	-17%	-1%	-14%	0%
COC/C=C/C1=CC2=CC(=O)C(C)(OC(=O)c3cnc4ccccc4n3)C(=O)C2=CN1c1ccccc1 (centres undefined)	25µM*	79µM*	4%[21 µM]	?	?
CC12CCC(C(=O)NCc3ccc4c(c3)OCO4)(OC1=O)C2(C)C (centres undefined)	-6%	-18%	-4%	89µM*	36%
Cc1nnc(N/N=C/c2ccc(O)c([N+](=O)[O-])c2)[nH]c1=O	-24%	1%	2%	?	-2%
O=c1cc(Cl)[nH]c(=O)n1CCNc1ncc(C(F)(F)F)cc1Cl	-10%	-2%	0%	-10%	-4%
COC(=O)c1c(NC(=O)COC(=O)c2ccccc2O)sc2c1CCCCC2	-4%	1%	5%	92%	-7%
O=C(Cn1ncc2c3ccccc3n(Cc3cccc(Cl)c3)c2c1=O)NCCCc1ccccc1	-24%	?	0%	?	28µM*
Cc1cccc(NC(=O)C(Cc2ccccc2)n2cccc2)c1C (centres undefined)	3%	11%	6%	13%	18%
CN(C)Cc1cc(C(C)(C)C)cc(C(C)(C)C)c1O	2%	-16%	0%	1%	-2%
Cc1occc1-c1nnc(SCc2cc(=O)n3cc(Br)ccc3n2)n1C	?	-45%	-12%	?	45µM*
COCCOC(=O)c1[nH]c2c(c1C)C(=O)CC(c1ccc(F)cc1)C2 (centres undefined)	-13%	-2%	5%	5%	?
CC(C)c1ccc(-c2noc(SCC(=O)N3CCN(c4ccccc4F)CC3)n2)cc1	-18%	-16%	3%	29%	?
COc1cccc(NC(=O)c2ccccc2OCC(=O)Nc2ccc(Br)cc2)c1	·	-3%	·	4%	·
CCN(Cc1ccccc1)C(=O)Cn1c(=O)n(-c2ccc(C)c(C)c2)c(=O)c2c(C)c(C)sc21	-8%	-12%	3%	1%	-2%
O=[N+]([O-])c1c(Nc2ccccc2O)ccc2nonc12	-9%	-1%	5%	-21%	2%
O=C1CCCC2=C1C1O[C@](c3ccsc3)(Cc3c1ccc1ccccc31)O2	·	·	·	·	4µM*
SMILES	POLH inh	POLK inh	TDP1 block	POLI inh	POLB inh
CC1C/C(=C\c2cccnc2)C(=O)/C(=C/c2cccnc2)C1 (centres undefined)	20µM*	-6%	4%	16µM*	-2%
Nn1cnnc1N/N=C\c1ccc(-c2ccccc2[N+](=O)[O-])o1	-7%	-8%	7%	2.8µM*	-19%
COCCSc1nnc(NC(=O)Cc2cccs2)s1	?	0%	3%	?	-39%
Cc1cc(C)cc(C(=O)N/N=C/c2ccoc2)c1	-16%	-4%	3%	?	45%
O=c1c(-c2ccccc2)coc2cc(O)cc(O)c12	·	1.8µM*	-12%[56.1 µM]	·	·
COc1ccccc1NC(=O)N1CCN(c2nnc(C)c3c(C)n(-c4ccccc4)nc23)CC1	-9%	-4%[60.1 µM]	5%	-2%	1%
Cc1ccc(NS(=O)(=O)c2ccc3c(c2)CCCC(=O)N3)cc1C	·	·	0%	·	·
Cn1c(=O)c2c(ncn2CC(=O)N/N=C/c2c[nH]c3ccccc23)n(C)c1=O	·	·	79µM*	·	17%
Nc1nc(SCC(=O)N2N=C3/C(=C/c4ccco4)CCCC3C2c2ccco2)n[nH]1 (centres undefined)	?	-25%	9%	45µM*	5%
COc1ccc(C(=O)Nc2c(N)nc(SCC(=O)Nc3ccc(NC(C)=O)cc3)[nH]c2=O)cc1OC	?	?	0%	79µM*	?
COc1ccc(-n2c(C)cc(/C=N/Nc3nnc(C)n3N)c2C)cc1	-9%	-16%	6%	22µM*	-28%
Nc1ccc(N)c(C(=O)O)c1	1.3µM*	6.3µM*	0.28µM*	2.5µM*	0.4µM*
C=Cc1ccc(Cn2c(C(=O)O)c(CNC3CCCCC3)c3ccc(OC)cc32)cc1	?	-22%	8%	?	35µM*
COC(=O)c1c(C)c2c(c(C)c1O)OC(=O)c1c(C)c(Cl)c(O)c(Cl)c1O2	·	2%[60.1 µM]	5%	·	·
Cc1cccc(N2CCn3c2nc2c3c(=O)n(CCCc3ccccc3)c(=O)n2C)c1	-10%	-29%	1%	-3%	89µM*
CCOc1ccc(NC(=O)NNC(=O)c2cc3ccccc3cc2O)cc1	8%	-44%	0%	79µM*	?
Cc1cc(Cl)n2c(nc3ccccc32)c1C#N	40µM*	-4%	-3%	22µM*	89µM*
O=C(OCc1nnc(-c2ccccc2)o1)c1ccc([N+](=O)[O-])o1	1%	-8%	-2%	?	·
O=C(C=Cc1ccco1)c1ccco1	-1%	?	·	?	·
CC(=C/c1ccccc1)/C=N/NC(=O)c1ccc2nc[nH]c2c1	-4%	0%	0%	13%	32µM*
O=C1N=C2SCCN2C(=O)C1Cc1ccc(Cl)cc1 (centres undefined)	·	-5%[19.4 µM]	2%	·	·
CCN(CC)c1ccc2nc3c4ccccc4c(=O)cc-3oc2c1	-24%	-16%[60.1 µM]	·	60%	?
O=C(Nc1ccc2oc(-c3ccccc3F)nc2c1)c1ncn[nH]1	14%	-7%	-3%	0%	?
O=C(N/N=C/C=C/c1ccco1)c1ccncc1	-2%	79µM*	-6%	16µM*	39%
O=C1C(Nc2ccc(O)cc2)=C/C(=N/S(=O)(=O)c2cccs2)c2ccccc21	?	-11%	11%	6.3µM*	0%
